Measurements published in PubChem BioAssay AID1159580 (chemical genetic matrix, 2015).
Hit rate of the full screen: of about 5,500 compounds, about 2,000 (36%) were called active. Not shown: some 18% with an inconclusive outcome. Rule as the data show it: active = normalized growth mostly below about 0.91 (no sharp cut-off); inconclusive = no clear call, values can overlap the other calls; inactive = mostly above about 0.92. The list shows a part of the results.

Test: chemical genetic growth profiling, strain panel (AID 1159580);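 also: tested at 20 µM; growth read once vehicle control cultures reached saturation at 30 °C; 1 = growth at the plate median or of vehicle wells; lower values mean less growth of the strain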
Settings: S. cerevisiae deletion strains, growth OD
[1] = locus YAL013W, strain DEP1, active compounds read low
[2] = locus YAL040C, strain CLN3, active compounds read low
[3] = locus YCL061C, strain MRC1 (second series), active compounds read low
[4] = locus YER002W, strain NOP16, active compounds read low
[5] = locus YMR263W, strain SAP30, active compounds read low
[6] = locus YNL175C, strain NOP13, active compounds read low
[7] = locus YNL197C, strain WHI3, active compounds read low
[8] = locus YNL224C, strain SQS1, active compounds read low
[9] = locus YOR083W, strain WHI5 (second series), active compounds read low
[10] = locus YPL055C, strain LGE1, active compounds read low

Measured: normalized growth

c1ccc2nc(C3=NCCN3)ccc2c1
inactive: [1] 0.99 | [2] 1.04 | [3] 0.986 | [4] 0.993 | locus YGR229C, strain SMI1, active compounds read low 0.955 | [5] 0.982 | [6] 0.995 | [7] 0.996 | [8] 0.993 | [9] 1 | [10] 1.01 | locus YPL241C, strain CIN2, active compounds read low 0.987

NC(=O)CN1CC(O)CC1=O (stereo not given)
inactive: [1] 1 | [2] 1 | [3] 1 | locus YDR363W, strain ESC2, active compounds read low 0.995 | [4] 1.01 | locus YGR078C, strain PAC10, active compounds read low 1.02 | locus YJR075W, strain HOC1, active compounds read low 1.01 | [5] 1 | [6] 1.01 | [7] 1.01 | [8] 1 | [9] 1 | [10] 1.01
